Compound activity as filed in PubChem.
KCNQ2 block – rat KCNQ2 potassium channel inhibitors, primary screen, cell-based, CHO-K1, FluxOR thallium flux, B-score. 20 min; stronger effect = lower value. 310,000 tested, 1.1% active. Potassium voltage-gated channel subfamily KQT member 2 (Rattus norvegicus), O88943. B-score at 10 µM;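 active = fluorescence ratio B-score at most minus 3 library SDs, with starting brightness B-score within 2 library SDs, cut at about -5.5 in these data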
Target sequence (O88943 whole entry, looked up): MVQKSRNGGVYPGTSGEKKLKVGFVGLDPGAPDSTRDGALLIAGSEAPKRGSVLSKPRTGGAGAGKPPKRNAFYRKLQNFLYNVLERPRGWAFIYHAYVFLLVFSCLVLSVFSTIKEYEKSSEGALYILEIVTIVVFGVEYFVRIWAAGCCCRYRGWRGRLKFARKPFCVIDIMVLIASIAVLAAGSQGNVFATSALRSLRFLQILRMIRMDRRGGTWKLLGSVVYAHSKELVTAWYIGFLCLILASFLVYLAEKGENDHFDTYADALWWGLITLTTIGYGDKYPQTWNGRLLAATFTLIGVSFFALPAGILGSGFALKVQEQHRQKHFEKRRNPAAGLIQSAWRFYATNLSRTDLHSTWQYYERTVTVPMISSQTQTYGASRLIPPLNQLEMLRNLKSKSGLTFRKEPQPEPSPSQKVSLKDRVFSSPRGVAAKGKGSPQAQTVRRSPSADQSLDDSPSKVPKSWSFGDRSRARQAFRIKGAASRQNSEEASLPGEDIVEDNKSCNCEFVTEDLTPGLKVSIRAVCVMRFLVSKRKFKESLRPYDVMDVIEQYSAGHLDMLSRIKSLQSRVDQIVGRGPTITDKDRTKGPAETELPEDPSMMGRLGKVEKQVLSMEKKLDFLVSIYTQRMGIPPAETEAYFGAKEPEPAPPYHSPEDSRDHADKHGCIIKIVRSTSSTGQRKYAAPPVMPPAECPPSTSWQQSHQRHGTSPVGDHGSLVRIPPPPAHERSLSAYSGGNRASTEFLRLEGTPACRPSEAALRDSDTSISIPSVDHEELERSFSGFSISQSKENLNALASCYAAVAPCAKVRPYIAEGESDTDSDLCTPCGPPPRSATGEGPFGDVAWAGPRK
KCNQ2 enhance – potentiators of rat KCNQ2 potassium channel; Potassium voltage-gated channel subfamily KQT member 2 (Rattus norvegicus), O88943; CHO-K1 KCNQ2, FluxOR thallium flux fluorescence; stronger effect = higher value; B-score at 10 µM; 310,000 tested, 0.54% active; AID 2239, 2010;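 active = fluorescence ratio B-score at least 3 SD of library B-scores, with initial fluorescence B-score within 3 of them, cut at about 5.3 in these data; same plate scores as AID 2156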;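 note: B-score of peak minus minimum over baseline fluorescence ratio after K+ and Tl+ stimulus; positive B-score means potentiation of KCNQ2 with more thallium influx and brighter signal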
A number is an active result. A selection: hits, their analogues and other compounds. The true share with any hit is near 1.6%.

`COc1ccc(S(=O)(=O)N(C(=O)c2ccncc2)c2ccc3oc4c(c3c2)CCCC4)cc1` gave KCNQ2 block -5.65 and KCNQ2 enhance inactive.
For CC(C)C(NS(=O)(=O)c1ccc2c(c1)Cc1cc(S(=O)(=O)NC(C(=O)O)C(C)C)ccc1-2)C(=O)O (stereo not drawn) the results were KCNQ2 block inactive.
For Oc1ccc(N=Nc2cccc(Cl)c2)cc1C=Nc1ccc(N2CCOCC2)cc1 the results were KCNQ2 block inactive and KCNQ2 enhance inactive.
For COC(=O)c1nc(N)sc1C the results were KCNQ2 block inactive and KCNQ2 enhance inactive.
`COC(=O)c1c(NS(C)(=O)=O)sc2c1CCCC2` gave KCNQ2 block inactive and KCNQ2 enhance inactive.
`CCN(CC)C(=O)C(=O)c1cn(CCOc2ccccc2)c2ccccc12` gave KCNQ2 block -7.3 and KCNQ2 enhance inactive.
O=C(CCCNc1ccccc1)N/N=C/c1cccs1 was read as KCNQ2 block inactive and KCNQ2 enhance inactive.
Screening CSCCC(NC(=O)c1ccccc1Br)C(=O)NCc1ccc(F)cc1 (stereo not drawn) returned KCNQ2 block inactive and KCNQ2 enhance inactive.
Screening CCOC(=O)c1sc2nccc(N(C)C)c2c1N=CNOCc1c(F)cccc1Cl returned KCNQ2 block -6.2 and KCNQ2 enhance inactive.
For CC1CC(C)CN(c2ccc(C(=O)OCC(=O)NC3CCCc4ccccc43)cc2[N+](=O)[O-])C1 (stereo not drawn) the results were KCNQ2 block -7.8 and KCNQ2 enhance inactive.
`C(#Cc1ccccc1)CN1CCCCC1` gave KCNQ2 block inactive and KCNQ2 enhance 6.3.
For O=C(NC1CC1)C1=C[C@H](c2csc3ccccc23)C[C@H](OCc2ccc(CO)cc2)O1 the results were KCNQ2 block inactive.
`O=C1C(=O)N(CCN2CCOCC2)C(c2ccccc2F)/C1=C(\O)c1ccc(S(=O)(=O)N2CCOCC2)cc1` (stereo not drawn) gave KCNQ2 block inactive.
`CCn1c(-c2cc(-c3cc(OC)ccc3OC)nc3ccccc23)n[nH]c1=S` gave KCNQ2 block inactive.
`COc1cccc(-n2c(SCC(N)=O)nc3ccccc3c2=O)c1` gave KCNQ2 block inactive and KCNQ2 enhance inactive.
`CCc1ccc(/C=C/C(=O)C2C(=O)c3ccccc3C2=O)cc1` gave KCNQ2 block inactive and KCNQ2 enhance inactive.
CCOc1cccc(-c2c(C(=O)N/N=C/c3ccc(C)o3)nnn2-c2nonc2N)c1 was read as KCNQ2 block inactive and KCNQ2 enhance inactive.
Cc1ccc2c(C)nc(SC(C(=O)c3ccccc3)c3ccccc3)nc2c1 (stereo not drawn) was read as KCNQ2 block -6.01 and KCNQ2 enhance inactive.
For CC1=CC(C)(C)n2c(O)c(N=N)c3c(C)c(C)cc1c32 the results were KCNQ2 block -6.6 and KCNQ2 enhance inactive.
For O=c1cnc2cc([N+](=O)[O-])ccc2[nH]1 the results were KCNQ2 block inactive.
COc1ccccc1CNC(=O)Cc1c[nH]c2ccccc12 was read as KCNQ2 block inactive.
For COc1cccc(C(=O)NC(=S)N2c3ccccc3CC2C)c1OC (stereo not drawn) the results were KCNQ2 block inactive and KCNQ2 enhance inactive.
Screening Cn1c(C(O)C(O)c2ccccc2)nc2ccccc21 (stereo not drawn) returned KCNQ2 block inactive and KCNQ2 enhance inactive.
`O=S(=O)(c1cccc(F)c1)N1CCN(C(=S)NCC2CCCO2)CC1` (stereo not drawn) gave KCNQ2 block inactive and KCNQ2 enhance inactive.
CCOC(=O)CN1C(=O)C(C)(C)Oc2ccc(C(=O)Nc3ccccc3OC)cc21 was read as KCNQ2 block -6.47 and KCNQ2 enhance inactive.
`COc1ccc(-n2c(C)cc(/C=C3\SC(=S)N(Cc4ccco4)C3=O)c2C)cc1` gave KCNQ2 block inactive.
O=[N+]([O-])c1cc(-c2ncccn2)c([N+](=O)[O-])s1 was read as KCNQ2 block -9.6 and KCNQ2 enhance inactive.
Screening Cc1ccc(-c2cc(C(=O)N3CCCC3)c3ccccc3n2)s1 returned KCNQ2 block -5.86 and KCNQ2 enhance inactive.
`CCC(=O)N1N=C(c2ccc(Cl)cc2)CC1c1ccco1` (stereo not drawn) gave KCNQ2 block inactive.
Screening CCN(CC)S(=O)(=O)c1ccc(-c2nnc(SC)o2)cc1 returned KCNQ2 block inactive and KCNQ2 enhance inactive.
Screening CSCCC(NC(=O)COc1ccccc1)C(=O)N1CCN(c2ccccc2O)CC1 (stereo not drawn) returned KCNQ2 block -6.23 and KCNQ2 enhance inactive.
`COCCn1c(C)cc(C(=O)CSc2nc(C)cc(C)c2C#N)c1C` gave KCNQ2 block inactive.
Screening CCCN1C(=O)c2ccccc2NC1c1ccc(Cl)c(Cl)c1 (stereo not drawn) returned KCNQ2 block inactive.
For CC(Oc1ccc(Br)cc1)C(=O)Nc1nnc(C2CC2)s1 (stereo not drawn) the results were KCNQ2 block inactive and KCNQ2 enhance inactive.
`COc1nnc(-c2ccc(C)c(S(=O)(=O)NC(C)C)c2)c2ccccc12` gave KCNQ2 block inactive.
Cc1nc2ccccc2n1Cc1ccccc1 was read as KCNQ2 block inactive.
For CCOC(=O)C1=C(C)NC(C)=C(C(=O)OC)C1c1cccc(Cl)c1Cl (stereo not drawn) the results were KCNQ2 block -7.53 and KCNQ2 enhance inactive.
For O=C(c1cc(-c2ccccn2)nc2ccc(Cl)cc12)N1CCN(CCc2ccccc2)CC1 the results were KCNQ2 block -5.7 and KCNQ2 enhance inactive.
N#C/C(=C\c1cc(Cl)cc(Cl)c1O)C(=O)NC1CCCCC1 was read as KCNQ2 block -5.7 and KCNQ2 enhance inactive.
`O=c1[nH]cc(NCCNc2ncc(C(F)(F)F)cc2Cl)c(=O)[nH]1` gave KCNQ2 block inactive and KCNQ2 enhance inactive.
COc1ccc(C(=O)CCN2CCN(c3ccccc3OC)CC2)cc1 was read as KCNQ2 block inactive.
Cc1cccc(/N=C/c2nc(-c3ccccc3Br)oc2O)n1 was read as KCNQ2 block inactive.
Screening COc1ccccc1CCn1cnc2c3cc(C)ccc3n(C)c2c1=O returned KCNQ2 block -7.4 and KCNQ2 enhance inactive.
Screening N/C(=N\OC(=O)N1c2ccccc2Sc2ccccc21)c1ccccc1 returned KCNQ2 block -6.5 and KCNQ2 enhance inactive.
O=C(NCCc1ccccn1)c1cc2ccccc2o1 was read as KCNQ2 block inactive and KCNQ2 enhance inactive.
Screening COc1ccc(-n2cccc2C=O)cc1 returned KCNQ2 block inactive and KCNQ2 enhance inactive.
O=C(/C=C/c1ccccc1)c1ccc2c(c1)OCO2 was read as KCNQ2 block inactive.
For Cc1nn(C(C)C)c(C)c1CN1CCC(C(=O)Nc2cccc(-c3cccc(F)c3)c2)CC1 the results were KCNQ2 block inactive.
For O=C(NCc1ccccc1)c1cccc(COc2ccc(Cl)cc2)c1 the results were KCNQ2 block inactive.
For Cn1nc(-c2ccccc2)c(C#N)c1Sc1cccc(Cl)c1 the results were KCNQ2 block -8.1 and KCNQ2 enhance inactive.
